USP1 inh – inhibitors of human USP1/UAF1 deubiquitinase; O94782; recombinant USP1/UAF1, Ub-Rhodamine cleavage fluorescence; Potency, µM (top dose mostly 57.1 µM), actives largely listed as inhibitors; 0.23% of 390,000 active; AID 743255; note: nearly all actives have a fitted effect of over 60% in size
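USP1/UAF1 complex at 1 nM was preincubated with compound for 15 min at room temperature, then Ub-Rho substrate (150nM final) was added. Fluorescence (480/540 nm) was read kinetically, 6 reads every 60 seconds.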
EPAC1 agonist – EPAC1 (human) agonism; O95398; EPAC1 agonist qHTS, biochemical assay; response scale: 100% = response to 6.5 mM cAMP; Potency, µM (titrated, usually from 154 µM), usual class: activators; 0.073% of 360,000 active; AID 720707; note: nearly all actives have a fitted effect of over 60% in size
Target sequence (O95398 whole entry, looked up): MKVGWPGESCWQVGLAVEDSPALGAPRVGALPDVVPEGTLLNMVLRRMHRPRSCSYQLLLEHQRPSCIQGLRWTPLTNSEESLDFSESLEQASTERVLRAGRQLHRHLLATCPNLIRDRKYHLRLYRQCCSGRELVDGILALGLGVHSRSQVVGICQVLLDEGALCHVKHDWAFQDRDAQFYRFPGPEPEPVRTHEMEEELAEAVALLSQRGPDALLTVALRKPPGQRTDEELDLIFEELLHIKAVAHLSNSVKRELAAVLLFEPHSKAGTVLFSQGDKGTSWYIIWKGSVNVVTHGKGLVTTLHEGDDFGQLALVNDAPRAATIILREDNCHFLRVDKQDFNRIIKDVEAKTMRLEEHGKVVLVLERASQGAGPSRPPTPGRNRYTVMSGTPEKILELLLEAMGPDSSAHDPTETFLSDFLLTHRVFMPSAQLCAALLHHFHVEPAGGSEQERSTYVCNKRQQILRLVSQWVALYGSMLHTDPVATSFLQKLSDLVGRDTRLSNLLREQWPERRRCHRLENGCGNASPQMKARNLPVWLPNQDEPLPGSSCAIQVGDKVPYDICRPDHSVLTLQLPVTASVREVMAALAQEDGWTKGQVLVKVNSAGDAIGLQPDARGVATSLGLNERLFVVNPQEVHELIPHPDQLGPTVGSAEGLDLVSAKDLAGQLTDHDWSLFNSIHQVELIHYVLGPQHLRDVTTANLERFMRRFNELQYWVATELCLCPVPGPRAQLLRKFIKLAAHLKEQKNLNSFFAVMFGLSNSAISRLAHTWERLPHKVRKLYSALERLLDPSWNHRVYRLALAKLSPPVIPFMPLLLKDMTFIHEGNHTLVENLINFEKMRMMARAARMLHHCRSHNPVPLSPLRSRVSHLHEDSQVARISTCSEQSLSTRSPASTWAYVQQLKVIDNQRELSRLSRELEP
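Compounds were pinned as a concentration titration into mixtures of EPAC1 (100 nM), BODIPY-GDP-loaded Rap1B (250 nM) and GDP (50 uM). After 5 min at room temperature, fluorescence was followed for 30 min; activity was scaled to 6.5 mM cAMP.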
12-LOX inh – inhibitors of human 12S-lipoxygenase ALOX12; Potency, µM (series often up to 108 µM), usual class: inhibitors; 1.1% of 580,000 active; purified 12hLO, xylenol orange hydroperoxide absorbance; AID 1671190; P18054
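Hydroperoxide product was detected by ferrous iron/xylenol orange as the 573 to 405 nm absorbance ratio. Arachidonic acid at 40 uM (final) was turned over for 30 min at room temperature by 150 nM human 12hLO, pH 7.0 Hepes buffer, after 15 min compound preincubation.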
EPAC1 antag – EPAC1 (human) antagonism; EPAC1 GEF assay, Rap1b-BODIPY-GDP exchange fluorescence; Potency, µM (series often up to 115 µM), hits mostly inhibitors; 0.14% of 360,000 active; O95398; AID 720709; note: nearly all actives have a fitted effect of over 50% in size
EPAC2 antag – antagonists of human EPAC2. 0.18% of 360,000 active. Q8WZA2. Potency, µM (series often up to 114 µM), hits mostly inhibitors. EPAC2 GEF exchange of Rap1B-BODIPY-GDP, fluorescence; note: nearly all actives have a fitted effect of over 45% in size
EPAC2 ag – EPAC2 (human) agonism; 0.079% of 360,000 active; EPAC2 activation, biochemical qHTS; response scale: 100% = 6.5 mM cAMP response; Q8WZA2; Potency, µM (doses to about 154 µM), most hits filed as activators; note: nearly all actives have a fitted effect of over 50% in size
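EPAC2 (100 nM) mixed with Rap1B loaded with BODIPY-GDP (250 nM) plus 50 uM unlabeled GDP; compounds pinned in, 5 min RT, then read every 5 min for 30 min (ex 480, em 540 nm). Normalized to cAMP control.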
Hits are given with their value; . = inactive; ? = inconclusive; / = no result given; ! = not confirmed by another sample. This is a sample that favours compounds with a hit; in the whole collection about 1.3% have one here. Calls come from the whole dose curve; as a rule, active = well fitted curve in the direction sought with a large enough effect; inconclusive = small, poorly fitted or top-dose-only effect, or another doubt; inactive = no such curve, though single readings can be large; an effect the other way counts as inactive or inconclusive.

SMILES	USP1 inh	EPAC1 agonist	12-LOX inh	EPAC1 antag	EPAC2 antag	EPAC2 ag
O=C(Cc1ccc(Cl)cc1)N1CCN(c2ccc(F)cc2)CC1	.	.	.	.	.	.
COc1ccc(C(=O)Nc2cccc(/C=C(\CCC(=O)O)c3nc4ccccc4s3)c2)cc1	.	.	.	56µM	.	.
O=C(CCCc1c[nH]c2ccccc12)NCCNC(=O)c1ccco1	/	/	.	/	/	/
CCN1/C(=C/c2ccc3cc(C)ccc3[n+]2CC)Sc2cc(C)c(C)cc21	?	.	50µM	?	.	.
CCSc1nc2c(c(=O)[nH]1)C(c1ccc(C)cc1)C1=C(CCCC1=O)N2 (centres undefined)	.	.	.	.	.	.
CN(C)c1cccc(C(=O)N2CCC3(CC2)NC(=O)N(Cc2ccccc2)C3=O)c1	/	/	.	/	/	/
O=c1cc(-c2ccc(O)cc2)oc2c1ccc1ccccc12	.	.	.	.	.	.
COc1ccccc1Nc1nc(-c2cccc(N3C(=O)c4ccccc4C3=O)c2)cs1	?	.	.	.	.	.
O=C(NC1CCCCC1)c1cccc2c1C(=O)c1ccc(N3CCCC3)cc1S2(=O)=O	?	.	.	.	.	.
CCOc1ccc(C(=S)NC2CCCCC2)cc1OCC	.	.	35.5µM	.	.	.
CC(C)CCC(CCNCc1ccco1)c1ccco1 (centres undefined)	/	/	0.45µM	/	/	/
COc1cc(/C=C2/C(=O)NN(c3cccc(C)c3)C2=O)ccc1OC(=O)c1ccco1	?	.	35µM	.	.	.
CCOc1cc(/C=C/C(=O)c2ccccc2Cl)cc(Cl)c1O	/	/	35µM	/	/	/
Cc1ccc2c(c1)NC(=O)c1cc(S(=O)(=O)N(C)c3ccc(Br)cc3)ccc1O2	/	/	.	/	/	/
CC(C)c1nc2c(c(-c3ccc(O)cc3)n1)CCN(Cc1ccccn1)CC2	/	/	.	/	/	/
Clc1ccc(Nc2ncnc3c2cnn3-c2ccccc2)cc1	?	.	25µM	.	.	.
CCCCn1c(=O)c(CCc2ccccc2)nc2c1c(=O)[nH]c(=O)n2Cc1ccccc1	/	/	35µM	/	/	/
COc1ccc(CNC(=S)NC(C)CCc2ccccc2)cc1 (centres undefined)	.	.	39.8µM	.	.	.
CCOC(=O)c1ccc(N=c2ssnc2Cl)cc1	.	.	2.2µM	.	.	.
CN(Cc1ccccc1)C(=O)C[C@@H]1O[C@H](CNC(=O)c2ccno2)[C@@H](O)[C@H]1O	/	/	28µM	/	/	/
COc1ccccc1Nc1nc(-c2ccc3c(c2)CCC(=O)N3)cs1	/	/	10µM	/	/	/
CCc1nc2ccc(C(=O)Nc3ccc(C)cn3)cc2nc1CC	/	/	.	/	/	/
O=C(/C=C/c1ccc(Cl)c(Cl)c1)c1ccc(OC(F)F)cc1OC(F)F	/	/	.	/	/	/
Cc1ccc(/C=C(\CCC(=O)O)c2nc3ccccc3s2)cc1[N+](=O)[O-]	.	.	.	79µM	.	.
CSc1cccc(NC(=S)N2CCCN(Cc3cccc(Cl)c3)C2)c1	.	.	35µM	.	.	.
SMILES	USP1 inh	EPAC1 agonist	12-LOX inh	EPAC1 antag	EPAC2 antag	EPAC2 ag
CCOC(=O)CCc1c(C)[nH]n(-c2nc3ccccc3[nH]2)c1=O	/	/	.	/	/	/
CCc1ccccc1NC(=O)NCc1nc(-c2ccccc2C)oc1C	/	/	.	/	/	/
CCOC(=O)c1[nH]c(=S)n(Cc2ccccc2)c1C(=O)OCC	.	.	?	.	.	.
Cc1nn(C)c(C)c1NC(=O)CCl	.	.	14µM	.	.	.
Oc1ccc(NCc2ccccc2OCc2ccc(Cl)cc2)cc1	?	/	.	/	/	/
COc1ccc(/C=C2/C(=O)ON=C2C)cc1Cl	.	.	7.9µM	.	.	.
O=C(Nc1nc(-c2ccc(Cl)cc2)cs1)NC1CCCCC1	.	.	50µM	.	.	.
COc1ccc(C(=O)Cn2c(N3CCCCCC3)nc3c2c(=O)n(C)c(=O)n3C)cc1	/	/	.	/	/	/
N#C/C(=C\c1ccc(-c2ccc(Cl)c(C(=O)O)c2)o1)c1nc2ccccc2[nH]1	32µM	/	.	/	/	/
COc1cccc2c1OC1(CCN(C(C)=O)CC1)N1N=C(c3ccccc3)CC21 (centres undefined)	/	/	.	/	/	/
Cc1nn(Cc2ccccc2)c(C)c1[C@@H]1C=C[C@@H](NC(=O)c2ccc(F)c(Cl)c2)C1	/	/	.	/	/	/

Compound activity as filed in PubChem BioAssay.
